High-throughput results as filed in PubChem.
FBPA coupling cs: qHTS Assay for Inhibitors of Fructose-1,6-bisphosphate Aldolase from Giardia Lamblia: Coupling assay counterscreen; hit rate 0.67% among 290,000; coupling enzyme system counterscreen, AmpLite Red fluorescence; activity change, negative = inhibition, % at 58.2 µM, hits read low; in the data active = activity change below about -30%
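Compounds tested against the coupling enzymes alone at 57.5 uM final; readout was AmpLite Red fluorescence (525/598 nm) after 20 min at RT.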
EPAC1 antag: qHTS for Antagonist of cAMP-regulated guanine nucleotide exchange factor 3 (EPAC1): primary screen; Potency, µM (doses to about 115 µM), actives largely listed as inhibitors; hit rate 0.14% among 360,000; AID 720709, 2013; EPAC1 GEF assay, Rap1b-BODIPY-GDP exchange fluorescence; Rap guanine nucleotide exchange factor 3 (Homo sapiens), O95398; also: nearly all actives have a fitted effect of over 50% in size
EPAC1 ag: qHTS for Agonist of cAMP-regulated guanine nucleotide exchange factor 3 (EPAC1): primary screen | Rap guanine nucleotide exchange factor 3 (Homo sapiens), O95398 | EPAC1 agonist qHTS, biochemical assay; response scale: 100% = response to 6.5 mM cAMP | Potency, µM (doses to about 154 µM), actives largely listed as activators | hit rate 0.073% among 360,000 | AID 720707, 2013; also: nearly all actives have a fitted effect of over 60% in size
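Nucleotide exchange assay: 100 nM EPAC1 with 250 nM Rap1B loaded with BODIPY-GDP and 50 uM GDP, room temperature. Fluorescence (480/540 nm) read every 5 min for 30 min; signal change normalized to 6.5 mM cAMP as full agonist.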
USP1-UAF1 inh: Inhibitors of USP1/UAF1: Primary Screen | Ubiquitin carboxyl-terminal hydrolase 1 (Homo sapiens), O94782 | recombinant USP1/UAF1, Ub-Rhodamine cleavage fluorescence | Potency, µM (doses to about 57.1 µM), most hits filed as inhibitors | hit rate 0.23% among 390,000 | AID 743255, 2014; also: nearly all actives have a fitted effect of over 60% in size
Target sequence (O94782 whole entry, looked up): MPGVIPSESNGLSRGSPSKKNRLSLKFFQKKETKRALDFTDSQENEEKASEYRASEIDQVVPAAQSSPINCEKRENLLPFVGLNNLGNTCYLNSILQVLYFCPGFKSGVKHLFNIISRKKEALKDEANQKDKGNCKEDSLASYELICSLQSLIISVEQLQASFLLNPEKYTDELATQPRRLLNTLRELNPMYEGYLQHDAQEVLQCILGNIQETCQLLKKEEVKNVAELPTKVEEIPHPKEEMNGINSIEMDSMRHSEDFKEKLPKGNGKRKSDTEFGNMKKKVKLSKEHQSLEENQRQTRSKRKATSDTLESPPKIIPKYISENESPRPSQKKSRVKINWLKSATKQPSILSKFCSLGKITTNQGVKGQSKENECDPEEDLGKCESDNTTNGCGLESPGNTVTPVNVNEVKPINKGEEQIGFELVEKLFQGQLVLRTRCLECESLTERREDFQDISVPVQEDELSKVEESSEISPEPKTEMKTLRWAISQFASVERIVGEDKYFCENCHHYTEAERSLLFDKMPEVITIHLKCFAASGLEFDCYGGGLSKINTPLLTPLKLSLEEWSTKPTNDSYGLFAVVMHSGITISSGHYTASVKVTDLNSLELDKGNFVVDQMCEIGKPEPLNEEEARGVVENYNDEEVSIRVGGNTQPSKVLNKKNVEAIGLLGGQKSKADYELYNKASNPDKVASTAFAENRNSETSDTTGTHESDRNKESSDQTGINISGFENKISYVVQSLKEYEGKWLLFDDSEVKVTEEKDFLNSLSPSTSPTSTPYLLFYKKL
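USP1/UAF1 complex at 1 nM was preincubated with compound for 15 min at room temperature, then Ub-Rho substrate (150nM final) was added. Fluorescence (480/540 nm) was read kinetically, 6 reads every 60 seconds.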
EPAC2 agonist: qHTS for Agonist of cAMP-regulated guanine nucleotide exchange factor 4 (EPAC2): primary screen; Rap guanine nucleotide exchange factor 4 (Homo sapiens), Q8WZA2; EPAC2 activation, biochemical qHTS; response scale: 100% = 6.5 mM cAMP response; Potency, µM (titrated, usually from 154 µM), actives largely listed as activators; hit rate 0.079% among 360,000; AID 720711, 2013; also: nearly all actives have a fitted effect of over 50% in size
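Each well held 100 nM EPAC2, 250 nM RAP1B-BODIPY-GDP and 50 uM GDP. Fluorescence, read at 5-min intervals to 30 min, was referenced to a 6.5 mM cAMP positive control.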
EPAC2 antag: qHTS for Antagonist of cAMP-regulated guanine nucleotide exchange factor 2 (EPAC2): primary screen. AID 720708, 2013. hit rate 0.18% among 360,000. Potency, µM (highest dose often 114 µM), actives largely listed as inhibitors. EPAC2 GEF exchange of Rap1B-BODIPY-GDP, fluorescence; also: nearly all actives have a fitted effect of over 45% in size
Of the large screens only hits and unclear results are named; the others gave an inactive call; ! = not active in a repeat. This is a sample that favours compounds with a hit; in the whole collection about 0.87% have one here. Unless noted, calls follow the shape of the dose curve; as a rule, active = well fitted curve in the direction sought with a large enough effect; inconclusive = small, poorly fitted or top-dose-only effect, or another doubt; inactive = no such curve, though single readings can be large; an effect the other way counts as inactive or inconclusive.

CN1CC(=O)N(CC(=O)Nc2ccc(Cl)c(C(F)(F)F)c2)c2ccccc2C1=O	none (no result: FBPA coupling cs, EPAC1 antag, EPAC1 ag, EPAC2 agonist, EPAC2 antag)
CC(C)CN(C(=O)CN1CCN(c2ccc(O)cc2)CC1)c1c(N)n(CC(C)C)c(=O)[nH]c1=O	FBPA coupling cs -32.0
CC(C)CC(=NNC(=O)c1ccncc1)c1cc(Cl)ccc1O	EPAC1 ag 100µM, USP1-UAF1 inh 28.2µM, EPAC2 agonist inconclusive (no result: FBPA coupling cs)
COc1ccccc1N1CCN(C(=O)c2ccc(S(=O)(=O)N3CCCC3)cc2)CC1	EPAC2 agonist 7.94µM
CCN(C(=O)CN1CCN(c2ccc(O)cc2)CC1)c1c(N)n(Cc2ccccc2)c(=O)[nH]c1=O	FBPA coupling cs -39.2
COC(=O)c1cc(C(=O)c2ccc(Cl)cc2)n2c(=O)/c(=C\N(C)C)sc12	EPAC2 agonist 100µM
C=CCNC(=S)NCc1ccccc1	none
CCn1nnc(NC(=O)c2sc3ccccc3c2Cl)n1	none
CCN(C(=O)C1CCCN(c2ncnc3c2nc2n3CCCCC2)C1)c1cccc(Cl)c1 (stereo not given)	none
O=C(Nc1ccccc1)c1cc(C2CCCN(C(=O)OCc3ccccc3)C2)on1 (stereo not given)	none (no result: FBPA coupling cs, USP1-UAF1 inh)
Nc1ncnc2c1ncn2[C@@H]1O[C@H](CNCC#Cc2ccccc2)[C@@H](O)[C@H]1O	none (no result: FBPA coupling cs)
COc1ccc(-c2ccc(NS(=O)(=O)c3ccc([N+](=O)[O-])cc3)cc2)nn1	none (no result: FBPA coupling cs)
S=C(NCc1ccccc1)Nc1ccc2ccccc2c1	none (no result: FBPA coupling cs)
COC(=O)c1ccc2c(c1O)C(=O)c1ccccc1C2=O	FBPA coupling cs -44
Cc1oc(C)c2c(=O)ccc3c(c12)OC(N)=C(C#N)C3c1ccccc1 (stereo not given)	USP1-UAF1 inh inconclusive
CCC(C)C1=CC(=Nc2c(C)n(C)n(-c3ccccc3)c2=O)C=C(C(C)CC)C1=O (stereo not given)	none
COc1ccccc1C1SCCN1S(C)(=O)=O (stereo not given)	EPAC2 agonist 7.9µM
Nc1ccc2c3c(cccc13)C(=O)N(c1ccccc1)C2=O	EPAC1 ag 100µM, USP1-UAF1 inh inconclusive, EPAC2 agonist 100µM
COc1cc(CNn2cnnc2)ccc1OCC(=O)NC(C)(C)C	EPAC2 agonist 10µM
CCCOC(=O)C1=C(C)N(C)C(=O)NC1c1cc2c(cc1[N+](=O)[O-])OCO2 (stereo not given)	none
CC(Nc1cc(N2CCN(S(=O)(=O)N(C)C)CC2)ccc1[N+](=O)[O-])c1ccccc1 (stereo not given)	FBPA coupling cs -34
COC(=O)c1ccc(Cn2c(C)c(C(=O)NCc3ccc(C#N)cc3)sc2=O)o1	none (no result: FBPA coupling cs, USP1-UAF1 inh)
CCN1CCc2c(sc(NC(=O)Nc3ccc(Cl)c(Cl)c3)c2C(N)=O)C1	EPAC1 antag inconclusive, EPAC1 ag 100µM, USP1-UAF1 inh inconclusive, EPAC2 agonist 100µM, EPAC2 antag inconclusive
O=C(Nc1ccc(F)cc1)c1cn(-c2ccccc2)nc1-c1ccncc1	none
CC(C)N(CCNC(=O)C1CCN(S(=O)(=O)N2CCOCC2)CC1)Cc1ccccc1	none
O=c1cc(CN2CCN(S(=O)(=O)c3cccc(Cl)c3)CC2)c2ccc(O)cc2o1	EPAC1 antag 79µM (no result: FBPA coupling cs)
O=Nc1ccc(O)c2ncccc12	FBPA coupling cs -34.7!
Cc1ccc(S(=O)(=O)N2CCC(C(=O)C3C(=O)CC(C)(C)CC3=O)CC2)cc1	none
COc1cc(/C=N/n2c(C)nc3ccccc3c2=O)ccc1O	none
O=C(O)C(c1ccccc1)N1C(=O)/C(=C/c2cccs2)SC1=S (stereo not given)	EPAC2 antag 56µM
O=C(NCCc1ccccc1)c1ccc(NC(=O)C2CCCC2)cc1	none (no result: FBPA coupling cs)
